Assay results published in PubChem BioAssay (NCATS).
Values joined by “and” are separate entries in the source; they are usually repeats but may differ in a detail not shown here. Identical values can stand only once. Records with an inconclusive call do not appear. Values without a mark were called inactive. Active and inactive are the calls of the source. Calls follow the shape of the dose curve; as a rule, active = well fitted curve in the direction sought with a large enough effect; inconclusive = small, poorly fitted or top-dose-only effect, or another doubt; inactive = no such curve, though single readings can be large or run the other way.

Experiment: qHTS Assay for Identifying Gametocytocidal Compounds (AID 743244);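 as to max response: actives lower the fluorescent signal which means gametocytes are killed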
Settings: P. falciparum 3D7 stage III-V gametocytes, alamarBlue, 72 h; max response: stronger effect = lower value
How it was run: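 3D7 gametocytes, stages III–V, 20,000/well; cpd 72 h, 37 °C/5% CO2; + alamarBlue 24 h; fluor. Ex 525/Em 598.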
% is scaled to controls: 0 for no effect and ±100 for the full control effect; potency is read from the fitted curve at half-maximal effect.

With `CCN(CC)C(=O)[C@@H]1C=C2c3cccc4[nH]cc(c34)C[C@H]2N(C)C1` as the compound, how does the Potency read?
Its Potency is 63.1 µM (active).

Which max response does the source give for `O=c1[nH]cnc2[nH]ncc12` here?
Its max response is -1.56%.

With `CCN(CC)CCc1c[nH]c2ccccc12` as the compound, how does the max response read?
Its max response is 14.8%.

Which max response does the source give for `Clc1ccc2c(c1)C(c1ccccc1)=NCc1nncn1-2` here?
The max response was 5.88%.

With `CCC1(c2ccccc2)C(=O)N(COC)C(=O)N(COC)C1=O` as the compound, how does the max response read?
Its max response is -2.08%.

For `COC1CC(=C(c2cccs2)c2cccs2)C[N+](C)(C)C1` (stereo not drawn), which Potency is on record?
Its Potency is 8.91 µM (active).

For `COC(=O)C(Cl)C(=O)OC`, which max response is on record?
Its max response is -5.17%.

Which max response does the source give for `CCc1cc2c(s1)-n1c(C)nnc1CN=C2c1ccccc1Cl` here?
The max response was 2.24%.

For `CN1C(=O)COc2c(C(=O)NC3CN4CCC3CC4)cc(Cl)cc21` (stereo not drawn), which max response is on record?
The max response was 4.3%.

With `O=C(Nc1ccc(Br)cc1)c1cc(Br)cc(Br)c1O` as the compound, how does the max response read?
The max response was 3.6%.

With `O=C(O)/C=C\C(=O)O` as the compound, how does the max response read?
Its max response is 2.8%.

With `O=C1CN=C(c2ccccc2)c2cc([N+](=O)[O-])ccc2N1` as the compound, how does the max response read?
Its max response is 13.6%.

Which max response does the source give for `O=[N+]([O-])O[C@H]1CO[C@H]2[C@@H]1OC[C@H]2O[N+](=O)[O-]` here?
Its max response is 30.8%.

Which max response does the source give for `COc1ccc2c(c1)C13CCCC[C@@H]1C(C2)N(C)CC3` (stereo partly drawn) here?
The max response was 7.6%.

With `c1ccc2c(c1)sc1ccccc12` as the compound, how does the max response read?
Its max response is 5.76%.

Which max response does the source give for `CCC1(CC)C(=O)C=CNC1=O` here?
Its max response is -13.9%.

Which max response does the source give for `CC(=O)CC(c1ccccc1)c1c(O)c2ccccc2oc1=O` (stereo not drawn) here?
Its max response is 17.5% and 36.1%.

With `CCN[C@H](C)Cc1cccc(C(F)(F)F)c1` as the compound, how does the max response read?
The max response was 16.7%.
